High-throughput results (PubChem BioAssay)
IL-1B inflam inh: blocks inflammasome-driven IL-1 beta release; THP-1 LPS/ATP IL-1B secretion, AlphaLISA, 16 h; active compounds read low; activity change, % at 57.5 µM; 360,000 compounds, 4.7% hits; AID 743279; in the data active = activity change below about -50%; inconclusive = mostly about -30% to -49%
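THP-1 cells pretreated 1 hr with compounds (up to 57.5 uM final), then stimulated with LPS (250 ng/mL final) plus ATP (1.25 mM final); secreted IL-1B measured by AlphaLISA after 16 hr, decreased signal indicating inhibition.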
DT40 TDP1 no CPT: qHTS for Inhibitors of human tyrosyl-DNA phosphodiesterase 1 (TDP1): qHTS in cells in absence of CPT. 420,000 compounds, 15% hits. DT40 Tdp1-/- hTDP1 cells, no CPT, ATP luminescence, 48 h. Potency, µM (titrated, usually from 46.2 µM), hits mostly inhibitors; note: nearly all actives have a fitted effect of over 55% in size
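Chicken DT40 Tdp1-/- cells complemented with human TDP1, screened without camptothecin (DMSO vehicle only), 400 cells/well. Compounds pin-transferred, cells incubated at 37 °C for at least 48 hr. Growth read as ATP-dependent luminescence (CellTiter-Glo, 30 min at RT).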
TDP1 block: blocks human tyrosyl-DNA phosphodiesterase 1 | Q9NUW8 | recombinant TDP1, AlphaScreen DNA substrate cleavage | Potency, µM (series often up to 130 µM), usual class: inhibitors | 350,000 compounds, 0.28% hits; note: nearly all actives have a fitted effect of over 40% in size
Target sequence (Q9NUW8 whole entry, looked up): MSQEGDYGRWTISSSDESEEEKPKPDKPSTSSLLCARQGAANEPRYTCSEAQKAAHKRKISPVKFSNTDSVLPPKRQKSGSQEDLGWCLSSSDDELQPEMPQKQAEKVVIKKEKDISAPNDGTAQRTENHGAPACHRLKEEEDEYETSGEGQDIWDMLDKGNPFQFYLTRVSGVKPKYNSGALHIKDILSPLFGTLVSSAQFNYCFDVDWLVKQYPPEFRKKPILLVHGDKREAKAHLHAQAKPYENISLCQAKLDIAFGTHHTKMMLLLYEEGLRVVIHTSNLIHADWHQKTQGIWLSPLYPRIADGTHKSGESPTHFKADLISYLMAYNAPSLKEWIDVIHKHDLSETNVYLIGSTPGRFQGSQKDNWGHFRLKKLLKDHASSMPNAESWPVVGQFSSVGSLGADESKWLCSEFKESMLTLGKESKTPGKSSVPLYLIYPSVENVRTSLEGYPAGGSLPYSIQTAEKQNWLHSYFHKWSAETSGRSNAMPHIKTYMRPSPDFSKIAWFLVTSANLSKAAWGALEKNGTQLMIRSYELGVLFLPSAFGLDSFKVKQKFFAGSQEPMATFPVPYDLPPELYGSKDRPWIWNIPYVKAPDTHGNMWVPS
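Compounds were preincubated with Tdp1 (1 nM final) for 15 min at room temperature before substrate (15 nM final) started a 5 min reaction; beads (10 ug/ml final) were then added for 10 min before AlphaScreen detection.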
ELG1 repair inh: ELG1-dependent DNA repair inhibition. HEK293T ELG1-luciferase reporter, luminescence, 16 h; DNA damage induced by 5-fluorouridine. Potency, µM (doses to about 46.1 µM), most hits filed as inhibitors. 330,000 compounds, 2.3% hits; note: nearly all actives have a fitted effect of over 55% in size
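Cells (2,000 per well) received 5-fluorouridine plus test compound or DMSO and were incubated 16 hr at 37 °C, 5% CO2. Luciferase activity was read by luminescence 30 min after ONE-Glo addition; signal suppression marked inhibition of damage-induced ELG1 function.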
Giardia killer: Giardia lamblia killing. Giardia lamblia trophozoite viability. activity change, % at 7.66 µM, hits read low. 340,000 compounds, 0.15% hits. AID 540267; in the data active = activity change below about -80%; inconclusive = between about -30% and that limit;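 note: parasites exposed to compound for two days anaerobically before the ATP read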
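Killing of trophozoites was scored by loss of ATP luminescence after a 48 hrs anaerobic exposure to compounds at 37 deg C, using 100 cells per well.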
DT40 TDP1 CPT: DT40-hTDP1 cell growth loss with CPT | chicken DT40 Tdp1-/-;hTDP1 cells + 20 nM CPT, ATP luminescence, 48 h | Potency, µM (top dose mostly 46.2 µM), usual class: inhibitors | 420,000 compounds, 12% hits | AID 686979; note: nearly all actives have a fitted effect of over 55% in size
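Chicken DT40 Tdp1-/- cells complemented with human TDP1, 400 cells/well, exposed to compounds plus 20 nM camptothecin for at least 48 h at 37 C; viability read as ATP content by CellTiter-Glo luminescence.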
Of the large screens only hits and unclear results are named; the others gave an inactive call. Sampled rows, rich in hits. Any-hit rate of the full collection: about 19%. Unless noted, calls come from the whole dose curve; as a rule, active = well fitted curve in the direction sought with a large enough effect; inconclusive = small, poorly fitted or top-dose-only effect, or another doubt; inactive = no such curve, though single readings can be large; an effect the other way counts as inactive or inconclusive.

COc1ccc(Oc2c(C(F)(F)F)oc3c(CN4CCCC(C)C4)c(O)ccc3c2=O)cc1 (centres undefined)	DT40 TDP1 no CPT inconclusive, DT40 TDP1 CPT inconclusive (no result: IL-1B inflam inh, ELG1 repair inh, Giardia killer)
Cc1ccc(-n2[nH]c(C)c(/C=C3/C=Nc4ccccc43)c2=O)cc1C	ELG1 repair inh inconclusive
CCSc1nccc(-c2nn(-c3ccc(C)cc3)ccc2=O)n1	DT40 TDP1 no CPT 6.5µM, ELG1 repair inh 10µM, DT40 TDP1 CPT 6.5µM
COC(=O)CN1C(C)=Nc2ccc(C)cc2C1c1ccccc1 (centres undefined)	IL-1B inflam inh -53
O=C(NCC1CCCO1)c1cc(-c2ccccc2)nc2ccc(Br)cc12 (centres undefined)	DT40 TDP1 no CPT inconclusive, DT40 TDP1 CPT inconclusive
Cc1ccc(NC(=S)/C(=C(\[O-])c2ccc(C)c([N+](=O)[O-])c2)[n+]2ccccc2)cc1C	ELG1 repair inh inconclusive (no result: IL-1B inflam inh, DT40 TDP1 no CPT, Giardia killer, DT40 TDP1 CPT)
COc1ccc(-c2cc(C(=O)NCC3CCCO3)c3ccccc3n2)cc1 (centres undefined)	DT40 TDP1 no CPT inconclusive, DT40 TDP1 CPT inconclusive
CCC1CCCCN1S(=O)(=O)c1ccc(NC(=O)c2nc(S(C)(=O)=O)ncc2Cl)cc1 (centres undefined)	IL-1B inflam inh -100.6, DT40 TDP1 no CPT 2.59µM, ELG1 repair inh inconclusive, DT40 TDP1 CPT 1.46µM
Cc1cc(C)nc(/N=C(\NC(=O)C(C)(C)C)Nc2ccc(F)cc2)n1	none
CC(C)(CNC(=O)COc1ccccc1Cc1ccccc1)N1CCOCC1	IL-1B inflam inh -59, DT40 TDP1 no CPT inconclusive, DT40 TDP1 CPT inconclusive
Cc1oc(-c2ccccc2F)nc1CS(=O)CC(=O)NCc1ccc(F)cc1 (centres undefined)	DT40 TDP1 no CPT inconclusive, DT40 TDP1 CPT inconclusive (no result: TDP1 block)
COCCNC(=O)c1ccc(-c2csc(C)n2)cc1	ELG1 repair inh inconclusive
COc1ccc(CCNC(=O)c2ccc(Cl)c(S(=O)(=O)N(C)c3ccccc3)c2)cc1	IL-1B inflam inh inconclusive, DT40 TDP1 no CPT 16.4µM, ELG1 repair inh 16.4µM, DT40 TDP1 CPT 20.6µM
COc1cccc(N2CCN(CC(=O)N3CCN(S(=O)(=O)c4ccc(Cl)cc4)CC3)CC2)c1	DT40 TDP1 no CPT 18µM, ELG1 repair inh inconclusive, DT40 TDP1 CPT inconclusive
Cc1ccc(/C=C2\SC(N3CCCCC3)=NC2=O)cc1	IL-1B inflam inh -66, DT40 TDP1 no CPT inconclusive, ELG1 repair inh inconclusive, DT40 TDP1 CPT inconclusive (no result: TDP1 block)
Cc1cccc(N2CC(C)Cn3c2nc2c3c(=O)n(CC(=O)O)c(=O)n2C)c1 (centres undefined)	none (no result: IL-1B inflam inh, ELG1 repair inh, Giardia killer)
CCN(CC)CCN(C(=O)c1cc2ccccc2cc1OC)c1nc2ccc(OC)cc2s1	IL-1B inflam inh inconclusive, DT40 TDP1 no CPT 18µM, DT40 TDP1 CPT inconclusive
CC(=O)N1c2ccc(S(=O)(=O)NCc3ccccc3Cl)cc2CC1C (centres undefined)	DT40 TDP1 no CPT 7.3µM, DT40 TDP1 CPT inconclusive
CC1CCCC/C1=N\Nc1ccc(S(N)(=O)=O)cc1[N+](=O)[O-] (centres undefined)	DT40 TDP1 no CPT inconclusive, DT40 TDP1 CPT inconclusive
Cc1ccc(N(CC(O)Cn2nc(C)cc2C)S(=O)(=O)c2ccc3ccccc3c2)cc1 (centres undefined)	IL-1B inflam inh inconclusive, DT40 TDP1 no CPT 18µM, ELG1 repair inh inconclusive, DT40 TDP1 CPT inconclusive
CCOc1cc(C(=O)Nc2ccc(N3CCOCC3)cc2)cc(Br)c1OC	DT40 TDP1 no CPT 26µM, DT40 TDP1 CPT inconclusive
COc1ccc(CN2C(=O)CN(S(C)(=O)=O)CC2(C)C(=O)NC(C)C)cc1OC (centres undefined)	none (no result: TDP1 block, ELG1 repair inh, Giardia killer)
O=C(N=Nc1c(O)[nH]c2ccccc12)c1ccc(CN2CCOCC2)cc1	DT40 TDP1 no CPT inconclusive
CC(C)C[C@@H](CN1CCC[C@@H]1CN1C(=O)C(=O)NC[C@@H]1Cc1ccccc1)N1C[C@H](Cc2ccc(O)cc2)N(CC2CCCCCC2)C(=O)C1=O	IL-1B inflam inh -72, DT40 TDP1 no CPT inconclusive, DT40 TDP1 CPT inconclusive (no result: TDP1 block, ELG1 repair inh)
Cc1cc(C)cc(OCC(=O)Nc2ccc(-c3nc4ncccc4o3)cc2C)c1	DT40 TDP1 no CPT inconclusive (no result: IL-1B inflam inh, ELG1 repair inh, Giardia killer)
Cc1oc2c(cc(NS(=O)(=O)c3ccc(F)cc3)c3ccccc32)c1C(=O)O	none
